This note sets out measurements from PubChem BioAssay (NCATS).

The structures appear in SMILES notation. Unmarked numbers belong to inactive results. Results filed as inconclusive are left out. The source made the active and inactive calls. Unless noted, calls follow the shape of the dose curve; as a rule, active = well fitted curve in the direction sought with a large enough effect; inconclusive = small, poorly fitted or top-dose-only effect, or another doubt; inactive = no such curve, though single readings can be large; an effect the other way counts as inactive or inconclusive.

Experiment [1] has as its target Retinoic acid receptor RXR-alpha (Homo sapiens) (UniProt P19793). Briefly: qHTS assay for small molecule antagonists of retinoid X receptor alpha signaling (AID 588546; active = well fitted inhibition curve with a large enough effect in the signal ratio, with a control signal flat, not every such curve was filed as active; the % refers to the signal ratio; also: % is scaled to controls: 0 for no effect and ±100 for the full control effect). The note with it: HEK293T RXRa-UAS-bla, beta-lactamase ratio, antagonist mode. A digest of the protocol: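 Beta-lactamase reporter inhibition, read as CCF4 fluorescence ratio (ex 405, em 460/530 nm) after 2 h at RT. HEK293T UAS-bla cells, 2500/well, were stimulated with 9-cis-RA at 500 or 100 nM final alongside test compound for 18 h at 37 C.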

The target in experiment [2] is Thyroid hormone receptor beta (Homo sapiens) (UniProt P10828). Description: qHTS assay for small molecule antagonists of thyroid hormone receptor beta signaling (AID 588547; active = well fitted inhibition curve with a large enough effect in the signal ratio, with a control signal flat, not every such curve was filed as active; the % refers to the signal ratio;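 also: cells stimulated with 0.4 nM T3 agonist during compound exposure; series mostly up to about 77 µM; % is scaled to controls: 0 for no effect and ±100 for the full control effect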). The note with it: TR-UAS-bla HEK293, beta-lactamase ratio, antagonist mode, 18 h. A digest of the protocol:
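Inhibition of T3-driven (0.4nM final) beta-lactamase reporter activity was measured over 0.59 nM to 92 uM compound after 18 h at 37 C. The cells were GripTite HEK293 TR-UAS-bla in charcoal/dextran-stripped serum, with CCF4 ratio read-out and IC50 from Hill fits.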

Experiment [3] in a line: qHTS assay for small molecule disruptors of the mitochondrial membrane potential - 1 hr assay (AID 651754; calls by dose curve; also: % is scaled to controls: 0 for no effect and ±100 for the full control effect; nearly all actives have a fitted effect of over 35% in size). Put shortly:
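Loss of mitochondrial potential shifts the cationic dye from red mitochondrial aggregates to green cytoplasmic monomers. Cells (HepG2) are treated with compound for 1 hr before a 30 min dye incubation at 37C.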

The nature of experiment [4]: qHTS assay for small molecule disruptors of the mitochondrial membrane potential - 5 hr assay (AID 651755; calls by dose curve; also: % is scaled to controls: 0 for no effect and ±100 for the full control effect; nearly all actives have a fitted effect of over 40% in size). A digest of the protocol:
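Membrane-potential dye readout: red aggregate (540 ex/590 em) versus green monomer (490 ex/535 em) fluorescence after 30 min dye loading, following 5 hr compound exposure at 37C of overnight-plated HepG2 cells.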

The target of experiment [5] is Tumor necrosis factor (Homo sapiens) (UniProt P01375). Briefly: qHTS assay to identify small molecules that stimulate Tumor Necrosis Factor-alpha (TNF-alpha) secretion (AID 651757; active = well fitted curve in the direction sought with a large enough effect in the signal ratio; the % refers to the signal ratio; also: 0% is about no effect). A digest of the protocol: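 Human monocytic THP-1 cells are plated, treated with compound and held at 37 C for 17 hrs. Labeled anti-TNF-alpha antibody mixture is then added; after 3 hr at room temperature, TR-FRET signal reports secreted TNF-alpha.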
Chain of Tumor necrosis factor (Homo sapiens) (P01375 whole entry, looked up): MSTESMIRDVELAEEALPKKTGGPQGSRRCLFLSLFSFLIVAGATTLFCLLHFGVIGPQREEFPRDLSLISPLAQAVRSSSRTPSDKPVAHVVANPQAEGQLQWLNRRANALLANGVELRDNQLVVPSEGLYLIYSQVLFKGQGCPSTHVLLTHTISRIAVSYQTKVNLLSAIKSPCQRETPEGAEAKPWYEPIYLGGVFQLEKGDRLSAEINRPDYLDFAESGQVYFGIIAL

Experiment [6] is described as follows: qHTS assay for environmental chemicals that activate the Aryl hydrocarbon Receptor (AhR) signaling pathway (AID 651777). Also: % of control where 0% means no effect; nearly all actives have a fitted effect of over 15% in size. The note with it: 1A2-DRE human hepatoma cells, luciferase, 24 h; activation: active compounds read high. Put shortly:
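Luminescence read-out: One-Glo added for 30 min at RT after 24 hr compound treatment (37 C, 5% CO2) of human hepatoma cells expressing a DRE/CYP1A2 promoter–luciferase reporter; increased signal indicates AhR activation.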

Experiment [7] concerns the target Peroxisome proliferator-activated receptor alpha (Homo sapiens) (UniProt Q07869). Description: qHTS assay for small molecule agonists of the peroxisome proliferator-activated receptor alpha (PPARalpha) signaling pathway (AID 651778). Also: % of control where 0% means no effect. The note with it: PathHunter PPARalpha complementation, chemiluminescence, 6 h; active compounds read high. Put shortly: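 Chemiluminescence from complemented enzyme reported PPARalpha activation in cells after 6 hr of compound treatment at 37 C. The detection reagent was incubated for 60 min at room temperature, and compounds were scored as agonists.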

Experiment [8] in a line: qHTS assay for small molecule agonists of the antioxidant response element (ARE) signaling pathway measured by Nrf2-dependant transcriptional activity (AID 720636; active = well fitted curve in the direction sought with a large enough effect in the repeat runs; an effect the other way counts as inactive or inconclusive;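 also: HepG2 cells with an ARE-driven luciferase reporter; % of control where 0% means no effect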). Put shortly: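 HepG2 ARE-luc reporter line, 1% dialyzed FBS; 6 hr attachment at 37 C, compound pinned in, 16 hr at 37 C/5% CO2; ONE-Glo, 30 min RT, luminescence read.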
Experiment [9] in a line: qHTS assay for small molecule antagonists of the retinoid-related orphan receptor gamma (ROR-gamma) signaling pathway - cell viability counter screen (AID 720652; active = well fitted curve in the direction sought with a large enough effect in the repeat runs; an effect the other way counts as inactive or inconclusive;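 also: CHO reporter cells with doxycycline-induced ROR-gamma expression; series mostly up to about 92 µM; compound exposure lasted 16 hr before ATP read; % is scaled to controls: 0 for no effect and ±100 for the full control effect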). A digest of the protocol: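 Steps: seed CHO cells bearing TET-inducible ROR and ROR response element-luciferase; rest 5 hr at 37 C; add compound, then doxycycline; incubate 16 hr; add CellTiter-Glo and read luminescence as ATP-based viability.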

The nature of experiment [10]: qHTS assay for cell viability of HEK293 cells (AID 743288). Also: % is scaled to controls: 0 for no effect and ±100 for the full control effect; nearly all actives have a fitted effect of over 50% in size. The note with it: ATP luminescence (CellTiter-Glo), 18 h; max response: active compounds read low. Put shortly: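 Quantitative high-throughput screen: compounds were pinned onto parental HEK293 cells (2,000 per well) after a minimum 5 h settling at 37 C, incubated 18 h at 37 C, and intracellular ATP measured by luciferase luminescence.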

Experiment [11] can be described thus: qHTS assay for cell viability of the p53RE-bla HCT-116 cell line (AID 743292). Also: % is scaled to controls: 0 for no effect and ±100 for the full control effect; nearly all actives have a fitted effect of over 55% in size. Put shortly:
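Luminescent ATP quantitation (CellTiter-Glo) served as the viability read-out; reagent was added after 16 h compound exposure at 37 C and read after 30 min at room temperature. Cells: p53RE-bla HCT-116, 4,000 per well.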

Experiment [12] can be described thus: qHTS for Inhibitors of the Functional Ribonucleoprotein Complex (vRNP) of Lassa (LASV) Arenavirus: LASV Primary Screen - GLuc reporter signal (AID 1347082; calls by dose curve; tested in HEK293 reporter line; also: series mostly up to about 57 µM; % is scaled to controls: 0 for no effect and ±100 for the full control effect; nearly all actives have a fitted effect of over 60% in size).
The nature of experiment [13]: qHTS for Inhibitors of the Functional Ribonucleoprotein Complex (vRNP) of Lassa (LASV) Arenavirus: Viability assay - alamar blue signal for LASV Primary Screen (AID 1347083; calls by dose curve; tested in HEK293 reporter line; also: series mostly up to about 57 µM; % is scaled to controls: 0 for no effect and ±100 for the full control effect; nearly all actives have a fitted effect of over 80% in size).
A short description of experiment [14]: qHTS for Inhibitors of the Functional Ribonucleoprotein Complex (vRNP) of Lymphocytic Choriomeningitis Arenaviruses (LCMV): Viability assay - alamar blue signal for LCMV Primary Screen (AID 1347085; calls by dose curve; tested in HEK293 reporter line; also: series mostly up to about 57 µM; % is scaled to controls: 0 for no effect and ±100 for the full control effect; nearly all actives have a fitted effect of over 80% in size).
Experiment [15] concerns the target Nucleoprotein (Lymphocytic choriomeningitis virus (strain Armstrong)) (UniProt P09992). Description: qHTS for Inhibitors of the Functional Ribonucleoprotein Complex (vRNP) of Lymphocytic Choriomeningitis Arenaviruses (LCMV): LCMV Primary Screen - GLuc reporter signal (AID 1347086; calls by dose curve; also: series mostly up to about 57 µM; % is scaled to controls: 0 for no effect and ±100 for the full control effect; nearly all actives have a fitted effect of over 70% in size).
In experiment [16] the target is Rap guanine nucleotide exchange factor 3 (Homo sapiens) (UniProt O95398). Briefly: Confirmatory qHTS for agonist of cAMP-regulated guanine nucleotide exchange factor 3 (EPAC1) (AID 1645881).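 Also: EPAC1 catalysed release of BODIPY-GDP from Rap1B seen as fluorescence loss; 100% = effect of cAMP agonist control; nearly all actives have a fitted effect of over 75% in size.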
Chain of Rap guanine nucleotide exchange factor 3 (Homo sapiens) (O95398 whole entry, looked up): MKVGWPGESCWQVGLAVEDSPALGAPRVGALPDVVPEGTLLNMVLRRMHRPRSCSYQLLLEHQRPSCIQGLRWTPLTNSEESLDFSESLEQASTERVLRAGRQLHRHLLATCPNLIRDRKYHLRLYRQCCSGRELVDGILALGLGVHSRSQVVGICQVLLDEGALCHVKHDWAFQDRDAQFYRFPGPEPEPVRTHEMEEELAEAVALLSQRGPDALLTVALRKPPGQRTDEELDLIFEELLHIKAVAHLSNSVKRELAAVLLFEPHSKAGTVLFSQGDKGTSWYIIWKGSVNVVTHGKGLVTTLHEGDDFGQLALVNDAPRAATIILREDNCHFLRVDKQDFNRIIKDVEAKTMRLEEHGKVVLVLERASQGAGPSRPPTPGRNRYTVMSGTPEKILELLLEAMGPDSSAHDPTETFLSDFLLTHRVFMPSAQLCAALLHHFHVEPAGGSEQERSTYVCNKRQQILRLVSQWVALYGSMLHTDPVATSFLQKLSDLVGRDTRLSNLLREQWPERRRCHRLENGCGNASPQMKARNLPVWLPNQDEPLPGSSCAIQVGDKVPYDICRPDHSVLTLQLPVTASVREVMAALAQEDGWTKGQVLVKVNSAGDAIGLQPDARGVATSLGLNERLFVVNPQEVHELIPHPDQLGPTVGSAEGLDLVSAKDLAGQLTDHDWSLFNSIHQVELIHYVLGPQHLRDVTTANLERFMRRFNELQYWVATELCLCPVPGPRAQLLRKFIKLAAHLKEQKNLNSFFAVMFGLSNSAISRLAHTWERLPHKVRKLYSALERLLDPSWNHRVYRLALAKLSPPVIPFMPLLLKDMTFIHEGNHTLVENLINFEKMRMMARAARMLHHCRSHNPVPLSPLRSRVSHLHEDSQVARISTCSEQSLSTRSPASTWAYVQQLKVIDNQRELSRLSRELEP
Experiment [17] addresses Rap guanine nucleotide exchange factor 4 (Homo sapiens) (UniProt Q8WZA2). Description: Confirmatory qHTS for agonist of cAMP-regulated guanine nucleotide exchange factor 4 (EPAC2) (AID 1645884).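 Also: nucleotide exchange releases bodipy-GDP from Rap1 and this lowers its fluorescence; % is scaled to controls: 0 for no effect and ±100 for the full control effect; nearly all actives have a fitted effect of over 65% in size.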
Experiment [18] shares this target. Description: Confirmatory qHTS for antagonist of cAMP-regulated guanine nucleotide exchange factor 4 (EPAC2) (AID 1645885). Also: potency is read from the fitted curve at half-maximal effect; nearly all actives have a fitted effect of over 25% in size.
In experiment [19] the target is Rap guanine nucleotide exchange factor 3 (Homo sapiens) (UniProt O95398). Briefly: Counterscreen qHTS for antagonist of cAMP-regulated guanine nucleotide exchange factor 3 (EPAC1) (AID 1645888).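 Also: fluorescence loss as bound BODIPY-GDP is released from Rap1B; % of control where 0% means no effect.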 A digest of the protocol: (§1)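 Rap1B-BODIPY-GDP 250 nM + GDP 50 uM; cpds 7-pt, final 9.74 nM–152 uM (activator mode) or from 7.32 nM upwards (inhibitor mode); RT; FI 480/540 nm at 5 and 30 min, then ± cAMP, reread.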

The target is the same in experiment [20]. Description: Counterscreen qHTS for agonist of cAMP-regulated guanine nucleotide exchange factor 3 (EPAC1) (AID 1645889). Also: % of control where 0% means no effect; nearly all actives have a fitted effect of over 40% in size. Put shortly: as §1
Experiment [21] concerns the target Nuclear receptor subfamily 1 group I member 2 (Rattus norvegicus) (UniProt Q9R1A7). Description: qHTS assay for small molecule activators of the rat pregnane X receptor (rPXR) signaling pathway (AID 651751; call rule not given here; also: 0% is about no effect). The note with it: rPXR reporter cells, luciferase (One-Glo), 24 h.
A short description of experiment [22]: qHTS assay for small molecule activators of the human pregnane X receptor (PXR) signaling pathway (AID 720659; call rule not given here; also: 0% is about no effect).

Chain of Rap guanine nucleotide exchange factor 4 (Homo sapiens) (Q8WZA2 whole entry, looked up): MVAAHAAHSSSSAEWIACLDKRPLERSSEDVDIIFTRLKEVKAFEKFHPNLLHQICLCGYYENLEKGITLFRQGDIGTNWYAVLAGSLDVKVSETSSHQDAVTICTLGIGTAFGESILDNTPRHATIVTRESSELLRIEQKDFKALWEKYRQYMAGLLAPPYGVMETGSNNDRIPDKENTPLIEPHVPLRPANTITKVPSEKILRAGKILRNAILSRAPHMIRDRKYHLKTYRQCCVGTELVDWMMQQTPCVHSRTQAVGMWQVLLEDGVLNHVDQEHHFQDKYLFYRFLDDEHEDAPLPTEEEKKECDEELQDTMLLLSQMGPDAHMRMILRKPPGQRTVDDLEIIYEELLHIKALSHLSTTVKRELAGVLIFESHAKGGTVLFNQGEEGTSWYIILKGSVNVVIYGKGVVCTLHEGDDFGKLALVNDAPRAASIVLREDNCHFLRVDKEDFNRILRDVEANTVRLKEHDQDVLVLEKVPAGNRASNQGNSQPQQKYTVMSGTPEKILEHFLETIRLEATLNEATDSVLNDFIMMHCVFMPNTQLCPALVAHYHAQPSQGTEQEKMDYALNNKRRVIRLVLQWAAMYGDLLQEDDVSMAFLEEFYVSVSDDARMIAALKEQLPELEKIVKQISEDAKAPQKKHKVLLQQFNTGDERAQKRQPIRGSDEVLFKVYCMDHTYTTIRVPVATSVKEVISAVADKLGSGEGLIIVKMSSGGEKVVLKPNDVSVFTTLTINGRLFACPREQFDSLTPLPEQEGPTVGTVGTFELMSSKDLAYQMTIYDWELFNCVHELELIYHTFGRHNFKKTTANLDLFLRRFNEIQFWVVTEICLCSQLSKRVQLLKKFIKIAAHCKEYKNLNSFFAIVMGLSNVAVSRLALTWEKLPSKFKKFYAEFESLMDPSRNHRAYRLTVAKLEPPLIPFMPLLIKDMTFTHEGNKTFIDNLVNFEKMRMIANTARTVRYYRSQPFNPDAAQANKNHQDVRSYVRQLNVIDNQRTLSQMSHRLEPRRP
Chain of Peroxisome proliferator-activated receptor alpha (Homo sapiens) (Q07869 whole entry, looked up): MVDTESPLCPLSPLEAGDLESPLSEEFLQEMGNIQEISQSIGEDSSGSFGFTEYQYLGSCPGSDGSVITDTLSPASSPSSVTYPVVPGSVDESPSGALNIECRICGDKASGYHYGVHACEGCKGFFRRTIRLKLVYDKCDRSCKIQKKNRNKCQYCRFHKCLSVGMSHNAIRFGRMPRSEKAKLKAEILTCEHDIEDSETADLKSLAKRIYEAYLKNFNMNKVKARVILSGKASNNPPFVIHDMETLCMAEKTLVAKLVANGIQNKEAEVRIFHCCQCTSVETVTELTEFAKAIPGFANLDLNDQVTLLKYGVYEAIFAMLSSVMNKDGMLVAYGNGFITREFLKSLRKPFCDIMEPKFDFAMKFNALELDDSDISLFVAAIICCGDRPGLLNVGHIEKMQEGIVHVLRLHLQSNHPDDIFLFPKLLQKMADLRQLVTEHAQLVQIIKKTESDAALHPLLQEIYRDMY
Chain of Nucleoprotein (Lymphocytic choriomeningitis virus (strain Armstrong)) (P09992 whole entry, looked up): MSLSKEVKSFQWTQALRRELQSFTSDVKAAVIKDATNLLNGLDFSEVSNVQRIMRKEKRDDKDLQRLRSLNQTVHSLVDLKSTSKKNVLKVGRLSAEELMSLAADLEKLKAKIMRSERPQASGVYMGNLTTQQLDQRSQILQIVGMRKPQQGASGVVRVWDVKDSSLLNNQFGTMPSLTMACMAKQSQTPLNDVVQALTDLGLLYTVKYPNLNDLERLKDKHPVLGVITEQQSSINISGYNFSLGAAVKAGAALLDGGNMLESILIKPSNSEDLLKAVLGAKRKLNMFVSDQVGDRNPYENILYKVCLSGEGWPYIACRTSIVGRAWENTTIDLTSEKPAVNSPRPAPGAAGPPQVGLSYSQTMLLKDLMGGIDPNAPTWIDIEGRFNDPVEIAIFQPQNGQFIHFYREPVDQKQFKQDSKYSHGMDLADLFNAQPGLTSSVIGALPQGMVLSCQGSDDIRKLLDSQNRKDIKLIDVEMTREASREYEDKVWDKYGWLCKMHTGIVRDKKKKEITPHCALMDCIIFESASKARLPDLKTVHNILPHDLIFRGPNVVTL
Chain of Nuclear receptor subfamily 1 group I member 2 (Rattus norvegicus) (Q9R1A7 whole entry, looked up): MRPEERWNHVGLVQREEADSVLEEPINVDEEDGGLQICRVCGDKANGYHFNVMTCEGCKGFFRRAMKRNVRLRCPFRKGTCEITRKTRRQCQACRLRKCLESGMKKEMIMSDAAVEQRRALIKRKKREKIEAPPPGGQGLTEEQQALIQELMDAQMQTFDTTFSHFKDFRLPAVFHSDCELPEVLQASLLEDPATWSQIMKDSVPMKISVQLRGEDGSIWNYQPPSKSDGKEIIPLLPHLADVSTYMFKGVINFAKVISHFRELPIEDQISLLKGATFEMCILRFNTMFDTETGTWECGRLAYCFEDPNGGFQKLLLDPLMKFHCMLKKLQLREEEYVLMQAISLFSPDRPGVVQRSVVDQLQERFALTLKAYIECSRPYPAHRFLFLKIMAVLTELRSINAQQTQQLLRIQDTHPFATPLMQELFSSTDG
Chain of Thyroid hormone receptor beta (Homo sapiens) (P10828 whole entry, looked up): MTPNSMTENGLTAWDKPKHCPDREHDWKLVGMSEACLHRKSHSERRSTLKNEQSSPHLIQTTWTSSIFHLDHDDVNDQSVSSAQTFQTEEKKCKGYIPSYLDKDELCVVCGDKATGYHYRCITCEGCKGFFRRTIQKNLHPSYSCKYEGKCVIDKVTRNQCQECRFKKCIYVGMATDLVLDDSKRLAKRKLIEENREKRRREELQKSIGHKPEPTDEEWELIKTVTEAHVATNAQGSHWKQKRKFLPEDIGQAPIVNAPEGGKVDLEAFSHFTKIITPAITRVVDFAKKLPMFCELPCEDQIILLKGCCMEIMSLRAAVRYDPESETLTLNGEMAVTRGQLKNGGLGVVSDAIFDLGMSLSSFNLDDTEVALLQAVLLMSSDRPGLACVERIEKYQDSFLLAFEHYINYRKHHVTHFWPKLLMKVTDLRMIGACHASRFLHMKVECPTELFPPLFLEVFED
Chain of Retinoic acid receptor RXR-alpha (Homo sapiens) (P19793 whole entry, looked up): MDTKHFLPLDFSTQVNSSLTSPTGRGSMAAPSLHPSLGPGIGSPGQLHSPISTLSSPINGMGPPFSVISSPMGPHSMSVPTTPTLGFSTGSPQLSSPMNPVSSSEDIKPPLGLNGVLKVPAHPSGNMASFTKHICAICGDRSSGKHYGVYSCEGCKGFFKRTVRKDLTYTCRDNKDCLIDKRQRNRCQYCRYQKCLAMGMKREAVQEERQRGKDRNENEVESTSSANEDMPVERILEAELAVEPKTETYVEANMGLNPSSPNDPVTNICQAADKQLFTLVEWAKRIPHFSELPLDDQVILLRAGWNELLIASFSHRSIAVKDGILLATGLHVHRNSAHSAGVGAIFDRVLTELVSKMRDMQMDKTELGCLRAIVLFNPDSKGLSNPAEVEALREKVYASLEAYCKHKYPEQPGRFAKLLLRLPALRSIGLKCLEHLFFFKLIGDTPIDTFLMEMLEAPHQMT

`CC(C)COC(=O)c1ccccc1C(=O)OCC(C)C`: the max response in [1] is 12.8%; in experiment [7], -0.716%; in experiment [10], 0.653%; in experiment [21], -3.74%. In experiment [2], the activity change % (negative = inhibition) was 9.26%. For the same molecule, the Potency entry in experiment [3], in experiment [4], in [8], in [12], in [13] and in [14] was “inactive” in each case. The Potency entry in experiment [15] was “inactive”. Besides, the result in experiment [5], in experiment [9], in [11], in experiment [16], in experiment [17] and in experiment [19] was inactive. In addition, the molecule was classed as inactive in [20] and in [22]. In addition, the activation in experiment [6] is 0.543%. Also, in experiment [18], the Potency was 37.9 µM (active).
